Only some compounds are listed: those with a hit (about 3.5% of all), similar ones and a draw of the others.
Bead autofluor: counter-screen for toxin protease inhibitors: compound fluorescence; compound autofluorescence counterscreen, microsphere flow cytometry; hits give high values; fluorescence intensity (concentration not given with the values); 3.1% of 360,000 active; AID 624483; in the data active means fluorescence intensity above about 16000; inconclusive means no clear call, values can overlap the other calls
Anthrax LF prot: inhibitors of Bacillus anthracis lethal factor protease; 0.12% of 360,000 active; multiplex microsphere protease cleavage assay, LF; inhibition, % at 10 µM; P15917
Target sequence (P15917 whole entry, looked up): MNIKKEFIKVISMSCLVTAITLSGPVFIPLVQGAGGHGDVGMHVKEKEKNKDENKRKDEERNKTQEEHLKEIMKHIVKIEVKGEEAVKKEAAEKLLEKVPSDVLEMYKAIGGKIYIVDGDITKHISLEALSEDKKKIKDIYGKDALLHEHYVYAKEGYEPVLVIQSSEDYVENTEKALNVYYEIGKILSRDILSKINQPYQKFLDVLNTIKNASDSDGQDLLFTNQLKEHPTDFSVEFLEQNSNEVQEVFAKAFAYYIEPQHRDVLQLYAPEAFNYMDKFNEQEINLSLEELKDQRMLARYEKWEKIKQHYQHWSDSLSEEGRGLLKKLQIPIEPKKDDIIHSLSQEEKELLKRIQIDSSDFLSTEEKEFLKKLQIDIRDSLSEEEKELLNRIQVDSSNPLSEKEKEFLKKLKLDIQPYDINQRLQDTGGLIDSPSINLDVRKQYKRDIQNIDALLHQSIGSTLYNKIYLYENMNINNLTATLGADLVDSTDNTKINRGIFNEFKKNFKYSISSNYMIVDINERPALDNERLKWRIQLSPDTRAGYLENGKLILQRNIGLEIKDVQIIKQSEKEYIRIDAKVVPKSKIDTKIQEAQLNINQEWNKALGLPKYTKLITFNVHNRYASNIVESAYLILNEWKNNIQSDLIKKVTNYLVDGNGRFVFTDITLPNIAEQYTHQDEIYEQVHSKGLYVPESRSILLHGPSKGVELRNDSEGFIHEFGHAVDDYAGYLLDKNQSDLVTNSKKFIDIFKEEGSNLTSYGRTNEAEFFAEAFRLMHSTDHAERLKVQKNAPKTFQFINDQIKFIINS
Vc quorum ag: induces V. cholerae light production without autoinducers; 0.16% of 350,000 active; V. cholerae BH1578 lux reporter, luminescence, 6 h; activation, % at 18.7 µM; AID 588436; in the data active means activation mostly above about 9.7%, no sharp cut-off; inconclusive means no clear call, values can overlap the other calls; inactive means mostly below about 3.7%
BoNT-F LC inh: blocks Botulinum neurotoxin F light chain protease; 0.22% of 360,000 active; inhibition, % at 10 µM; AID 588497; Multiplex microsphere protease cleavage assay, flow cytometry; in the data active means inhibition above about 35%, passing the limit was not always enough; inconclusive means no clear call, values can overlap the other calls
BoNT A protease: BoNT A light chain protease inhibition; inhibition, % at 10 µM; multiplex microsphere protease substrate cleavage, flow cytometry; 0.17% of 360,000 active
Of the large screens only hits and unclear results are named; the others gave an inactive call. Unless noted, no stated cut-off is given here; in the data, active means inhibition above about 30%; inconclusive means no clear call, values can overlap the other calls; inactive means below that.

COc1cccc(C2C(C(=O)OC(C)C)=C(C)Nc3ncnn32)c1 (stereo unspecified)	Bead autofluor 20726, BoNT A protease inconclusive
Cc1ccc(-c2nnn(CC(=O)N(CC3CCCO3)C(C(=O)NC(C)(C)C)c3ccc(F)cc3)n2)o1 (stereo unspecified)	Bead autofluor 22682, BoNT A protease inconclusive
CCOC(=O)C1CCN(C(=O)c2sc3ncnc(N4CCC(C)CC4)c3c2C)CC1	Bead autofluor 16307, BoNT A protease inconclusive
O=C1C2C3C=CC(C3)C2C(=O)N1CC1CCCO1 (stereo unspecified)	Bead autofluor 20157, BoNT A protease inconclusive
Cc1cccc(COC[C@H](Cc2ccccc2)N2CCN(C(=O)c3ccc(Cl)c(Cl)c3)CCC2=O)c1	none (no result: Vc quorum ag)
CCN(CC)c1ccc(/C=N/Nc2ccc(C)cc2)c(O)c1	none
CC1CCN(C(=O)CSc2nc(N)cc(N)n2)CC1	Bead autofluor 23394
COc1ccc(N2CCN(/C(=N\S(=O)(=O)c3ccc(C)cc3)Nc3nc(C)cc(C)n3)CC2)cc1	Bead autofluor 19034
CCOC(=O)c1[nH]c(C)c(C(=O)NCc2ccccn2)c1C	Bead autofluor 21338
O=C(C1CCCN(S(=O)(=O)c2ccc(Br)cc2)C1)N1CCN(Cc2ccccc2)CC1 (stereo unspecified)	Bead autofluor 55843
CCCNS(=O)(=O)c1ccc(NC(=O)c2cccnc2)cc1	Bead autofluor 20443
COc1ccc2nc(SCC(=O)Nc3ccccc3C)[nH]c2c1	Bead autofluor 20993
COc1ccccc1NC(=O)CCc1nnc2ccc(N3CCC4(CC3)OCCO4)nn12	none
Cc1c(Cl)cccc1NC(=O)CCC(=O)NNC(=O)c1ccccc1Cl	Bead autofluor 17035, BoNT A protease inconclusive
COc1cc(N)c(Cl)cc1C(=O)OCC(=O)N1CCCCCC1	none
Cc1cc(C)c(C#N)c(SCc2ccccc2)n1	none
CC(=O)Nc1cccc(OCC(O)Cn2cnc3ccccc32)c1 (stereo unspecified)	Bead autofluor 22621, BoNT A protease inconclusive
CCc1ccc(OC(=O)c2cccnc2)cc1	Anthrax LF prot 37
CCn1c(SCC(=O)Nc2cc(C)on2)nnc1-c1c[nH]c2ccccc12	none
COc1cc(C(=O)Nc2ccc(NC(=O)c3ccccc3)nc2)cc(OC)c1OC	none
COC(=O)C1=C(C)Nc2nnnn2C1c1cccs1 (stereo unspecified)	Bead autofluor 19852
Cc1cccc(NC(=O)c2cccc(N3C(=O)C4C5CCC(C5)C4C3=O)c2)c1C (stereo unspecified)	Bead autofluor 18603, BoNT A protease inconclusive
Cc1ccc(C(=O)NNC(=O)c2ccc(S(=O)(=O)N3CCOCC3)cc2)cc1	none
Cc1ccnc(N/C=C(\C#N)c2nc(-c3cccc(Br)c3)cs2)c1	Anthrax LF prot 39, BoNT-F LC inh 39, BoNT A protease 56
COC(=O)c1ccc(C)c(-n2c(C)cc(C=O)c2C)c1	none
CC(=O)Nn1cc2c(c1-c1ccccc1)c(=O)n(C)c(=O)n2C	Bead autofluor 24616
Cc1ccc(S(=O)(=O)Nc2ccc3nc(N)sc3c2)cc1	Bead autofluor 19122, BoNT A protease inconclusive
O=C(O)c1ccc(Cl)c(NCc2cccs2)c1	none
CCN(C(=O)Cn1c(=O)n2nc(CCn3nc(C)cc3C)nc2c2ccccc21)c1cccc(C)c1	none
CN1CCN(C2=CC3=CC(=C(C#N)C#N)CCC3CC2)CC1 (stereo unspecified)	Bead autofluor 17359
Cc1cn2c(N)c(C=C3C=C(Cl)C(=O)C(Cl)=C3)c(=O)nc2s1	Bead autofluor 26112, Anthrax LF prot 32.2, BoNT-F LC inh 140.8
COc1cc(C(=O)N2CCN(C(=O)C(Cc3cc(C)ccc3C)NC(C)=O)CC2)cc(OC)c1OC (stereo unspecified)	Bead autofluor 22028
COC(=O)C1CCN(C(=O)/C=C/c2ccc(OC)cc2)CC1	Bead autofluor inconclusive, Anthrax LF prot 35
CCOC(=O)c1ccc(N2C(=O)c3n[nH]c(C)c3C2c2ccc(OC)cc2)cc1 (stereo unspecified)	none
COc1cnc(-c2ccccn2)nc1Sc1c(Cl)cccc1Cl	none
CN1C=CC=C/C1=C1\SC(=S)N(CC(=O)O)C1=O	none
O=[N+]([O-])c1ccccc1NS(=O)(=O)c1ccccc1	none
CC(C)CNC(=O)C1(C)CCCN1C(=O)c1cccnc1Oc1ccccc1 (stereo unspecified)	none
COc1ccc(-n2cc3c(-c4cccc(Br)c4)nnc(C)c3n2)cc1	Bead autofluor 48432
CC12CCC(C(=O)NCc3ccccn3)(OC1=O)C2(C)C (stereo unspecified)	none
C/C(=C1/SC(N2CC(C)OC(C)C2)=NC1=O)c1ccccc1 (stereo unspecified)	Bead autofluor 19965
S=c1[nH]nc(CSCCOc2ccc(Cl)cc2Cl)o1	none
COc1ccccc1-n1nnnc1SC(C)C(=O)NC1CCCC1 (stereo unspecified)	Bead autofluor inconclusive
COC(=O)c1ccccc1N=Cc1c(O)[nH]c(=O)[nH]c1=O	none
C/C(CC(O)c1ccc2ccccc2n1)=N/O (stereo unspecified)	Bead autofluor 20613
O=C(O)CC(NNC(=O)c1ccccc1)C(=O)Nc1cccc([N+](=O)[O-])c1 (stereo unspecified)	none

Screens: PubChem BioAssay, several laboratories
